# Tb PFK block: qHTS Assay to Find Inhibitors of T. brucei phosphofructokinase. T. brucei PFK, ADP-Glo luminescence. Potency, µM (top dose mostly 57.5 µM), inactives show at the top dose activity, negative = inhibition, most hits filed as inhibitors. 0.17% of 330,000 active. AID 485367, 2010;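 also: potency is read from the fitted curve at half-maximal effect; 0% = uninhibited 1x PFK enzyme wells and -100% = no-enzyme wells; nearly all actives have a fitted effect of over 60% in size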
# Target sequence (O15648 whole entry, looked up): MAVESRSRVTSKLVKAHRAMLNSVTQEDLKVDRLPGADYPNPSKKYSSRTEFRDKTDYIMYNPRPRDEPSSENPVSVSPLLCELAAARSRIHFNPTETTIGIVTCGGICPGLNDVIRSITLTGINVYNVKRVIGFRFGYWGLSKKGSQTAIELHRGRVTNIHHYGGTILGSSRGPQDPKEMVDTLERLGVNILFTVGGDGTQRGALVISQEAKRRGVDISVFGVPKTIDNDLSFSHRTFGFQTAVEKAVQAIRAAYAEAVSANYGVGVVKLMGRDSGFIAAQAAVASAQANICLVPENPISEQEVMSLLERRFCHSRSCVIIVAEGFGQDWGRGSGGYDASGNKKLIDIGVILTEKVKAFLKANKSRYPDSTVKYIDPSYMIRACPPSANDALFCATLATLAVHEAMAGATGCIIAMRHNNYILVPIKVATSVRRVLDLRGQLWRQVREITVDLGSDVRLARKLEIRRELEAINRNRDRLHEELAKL
#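 Luminescent ADP detection (ADP-Glo, two-step: ATP depletion then ADP-to-ATP conversion for luciferase) reported PFK activity after 45 min room-temperature reaction of 1.25 nM enzyme with 0.5 mM F6P and 0.1 mM ATP at pH 8.0.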
# PI4K2A inh: qHTS for small molecular inhibitors of PI4K2A; Phosphatidylinositol 4-kinase type 2-alpha (Homo sapiens), Q9BTU6; purified PI4K2A, ADP-Glo luminescence, 1 h; stronger effect = lower value; 0.13% of 420,000 active; AID 1346378, 2018; activity change, negative = inhibition, % at 76.9 µM; in the data active = activity change below about -50%; inconclusive = mostly about -30% to -49%;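 also: -100% = wells without enzyme as full effect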
#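 In this quantitative HTS, ADP production by PI4K2A was quantified luminescently after 1 h at ambient temperature; 100 microM adenosine served as plate-quality control.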
# PI5P4Ka inh: qHTS for Inhibitors of phosphatidylinositol 5-phosphate 4-kinase (PI5P4K) | Phosphatidylinositol 5-phosphate 4-kinase type-2 alpha (Homo sapiens), P48426 | max response, % | AID 652105, 2013 | 1.2% of 330,000 active | PI5P4Kalpha enzyme, ADP-Glo luminescence, 60 min; stronger effect = lower value; active = max response of -50% or lower; inconclusive = between -30% and -50%; inactive = -30% or higher; also: value at the top dose of about 77 µM
#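 PI5P4Kalpha ADP-Glo assay; 5 microM ATP final; 60 min RT reaction; HEPES pH 7.4/EGTA/CHAPS, 5% DMSO; controls lacking substrate or enzyme; luminescent end-point.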
# Pin1 inh: qHTS Assay to Find Inhibitors of Pin1. 0.009% of 390,000 active. Pin1 FP peptide displacement, HiFluor488, 10 min. Potency, µM (series often up to 115 µM), for the others: at the top dose activity, negative = inhibition, hits mostly inhibitors; active = well fitted inhibition curve with a large enough effect in the polarisation, with a control signal flat, not every such curve was filed as active; inconclusive = small, poorly fitted or top-dose-only effect, or effect the other way, or a change in a side signal; inactive = no such curve, though single readings can be large or run the other way; the % refers to the polarisation; also: potency is read from the fitted curve at half-maximal effect
# Target sequence (Q13526 whole entry, looked up): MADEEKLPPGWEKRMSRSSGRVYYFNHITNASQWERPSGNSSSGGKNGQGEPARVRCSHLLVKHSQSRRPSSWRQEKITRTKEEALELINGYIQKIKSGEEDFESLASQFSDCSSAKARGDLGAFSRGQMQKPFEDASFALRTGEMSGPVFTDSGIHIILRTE
# Tb PGK inh: qHTS Assay to Find Inhibitors of Phosphoglycerate Kinase; Phosphoglycerate kinase, glycosomal (Trypanosoma brucei brucei), P07378; 0.043% of 380,000 active; Potency, µM (doses to about 57.5 µM), for the others: at the highest dose activity change, negative = inhibition, usual class: inhibitors; AID 602233, 2012; PGK/GAPDH coupled, Kinase-Glo luminescence, 60 min; also: potency is read from the fitted curve at half-maximal effect; nearly all actives have a fitted effect of over 60% in size
#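 Recombinant glycosomal PGK reaction used 1,3-bisphosphoglycerate generated in-well by GAPDH (100nM final) in 100mM TEA pH 7.6, 5mM MgCl2, 0.01% Tween-20. After 60 minutes at room temperature, ATP was read by Kinase-Glo Plus luminescence end-point.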
# Numbers without * were called inactive; i = inactive; ? = inconclusive; / = no result shown. The sample as a whole holds a higher share of hits than the screen did. Unless noted, calls follow the shape of the dose curve; as a rule, active = well fitted curve in the direction sought with a large enough effect; inconclusive = small, poorly fitted or top-dose-only effect, or another doubt; inactive = no such curve, though single readings can be large; an effect the other way counts as inactive or inconclusive. Unless noted, % is scaled to controls: 0 for no effect and ±100 for the full control effect.
SMILES,Tb PFK block,PI4K2A inh,PI5P4Ka inh,Pin1 inh,Tb PGK inh
CCn1ccc(NS(=O)(=O)c2ccc(N)cc2)nc1=O,/,1.1,/,/,/
Cc1cc(C)c2c(=O)n(CC(=O)NCCCN3CCN(c4ccccc4F)CC3)sc2n1,12µM*,-1.7,-77.1*,-1.0%,-6.7%
O=c1cc(-c2ccc(O)c(-c3c(O)cc(O)c4c(=O)cc(-c5ccc(O)cc5)oc34)c2)oc2cc(O)cc(O)c12,-4.2%,-3.3,-96.3*,?,-5.2%
COc1ccc(C=Nc2ccc3[nH]ncc3c2)c(O)c1,-1.3%,-9.0,1.1,7.7%,5.7%
CCOc1cc(/C=C2\C(=N)N3N=C(S(C)(=O)=O)SC3=NC2=O)ccc1OCCOc1cccc(OC)c1,-0.1%,-0.7,-79.7*,?,?
O=S(=O)(c1ccc(Br)s1)N1CCC(c2nc3ccccc3o2)CC1,/,-4.8,/,/,/
O=S(c1cc(Cl)cc(Cl)c1O)c1cc(Cl)cc(Cl)c1O,/,-0.9,-50.7*,/,/
OC[C@H]1O[C@H](O[C@]2(CCl)O[C@H](CCl)[C@@H](O)[C@@H]2O)[C@H](O)[C@@H](O)[C@H]1Cl,/,3.2,/,/,/
CCN[C@@H]1C[C@H](N)[C@@H](OC2OC(CN)=CCC2N)[C@H](O)[C@H]1O[C@H]1OC[C@](C)(O)[C@H](NC)[C@H]1O (stereo not given in full),/,i,/,/,/
O=c1cc(-c2ccc(O)cc2)oc2c(-c3c(O)cc(O)c4c(=O)cc(-c5ccc(O)cc5)oc34)c(O)cc(O)c12,3.3%,-2.7,?,-0.7%,i
CCC(CC)C1=NN2C(=N)/C(=C/c3ccc(OC(=O)c4ccco4)cc3)C(=O)N=C2S1,0.2%,0.5,-18.1,6.6%,i
COc1cc(/C=C2\CCc3c2nc2ccccc2c3C(=O)O)cc(OC)c1OC,-14.2%,-6.3,-62.2*,?,?
Cn1nc2sc3ccccc3n2c(=O)c1=O,-17.0%,2.4,-4.5,-1.5%,-0.1%
C=C(C)C(=O)OCC(O)CO (stereo not given),/,5.0,/,/,/
O=C(CSc1n[nH]c(-c2ccccc2)n1)NC(=O)NCc1ccco1,-13.4%,-11.3,-54.7*,?,-8.2%
Cc1cc(O)c(C)c(C)c1O,/,3.8,/,/,/
Cc1ccc(C2NC(=S)N3C(c4ccc(C)cc4)NC(=S)N23)cc1 (stereo not given),/,-12.0,-79.2*,/,6.2%
CN(C)c1cccc(S(=O)(=O)N2CCCN(S(=O)(=O)c3ccc4c(c3)OCCO4)CC2)c1,/,/,/,18.9%,/
O=C(N1CCOCC1)N1CCN(c2ccccc2F)CC1,-5.6%,-61.9*,-2.1,0.3%,-5.3%
CCOc1cc(C2C(C#N)=C(N)SC(N)=C2C#N)ccc1OCCN1CCOCC1,-8.7%,-9.1,/,42.1%,/
CCOC(=O)C(=O)c1csc(NC=O)n1,/,-1.3,/,/,/
CC(C)(C)NC(=O)C(c1cccc2ccccc12)n1c(=O)c(-c2ccco2)nc2ccccc21 (stereo not given),/,-2.8,-60.6*,/,/
COC(=O)C1=C(C)N(CCCC(=O)O)C(=O)NC1c1ccc(C(F)(F)F)cc1 (stereo not given),0.7%,-0.3,-81.4*,8.8%,6.7%
Fc1ccc(C2=Nc3cccc4cccc(c34)N2)cc1,-2.3%,-4.6,-7.9,1.3%,-8.5%
O=[N+]([O-])c1cc(/C=N/Nc2nc3ccccc3[nH]2)c(O)cc1O,0.0%,-5.5,-73.3*,-2.7%,?
SMILES,Tb PFK block,PI4K2A inh,PI5P4Ka inh,Pin1 inh,Tb PGK inh
COc1cc(/C=N/NC(=O)C(Cc2c[nH]c3ccccc23)NC(=O)OCC(C)C)cc([N+](=O)[O-])c1O (stereo not given),6.9%,3.6,0.5,4.3%,-3.7%
O=C(ONc1ccc(N=NC(=O)c2ccccc2O)cc1)c1ccccc1,3.2%,-1.0,-58.0*,?,?
Cc1cc(C(=O)O[C@H]2CCC[C@]3(C(=O)N(Cc4ccccc4)c4ccccc43)[C@H]2NC(=O)CCc2ccccc2)no1,/,2.8,/,/,/
Cc1nc2[nH]c(=S)[nH]c2c(=O)[nH]1,/,10.1,-21.2,-6.0%,8.5%
CCOC(=O)[C@]12CCCC=C1N(CCCOC)C(=O)[C@@H]2CC(=O)NCCc1ccccc1OC,/,-1.1,/,/,/
CCCCNC(=O)N1CCCC1C(=O)Nc1cccc(OC)c1 (stereo not given),/,-1.4,/,/,/
COc1ccc(/C=N/NC(=O)c2ccc(O)cc2O)cc1CSc1ccccn1,-7.8%,-0.5,-71.0*,?,?
c1ccc(-c2nc(-c3ccccn3)no2)cc1,?,?,/,-4.8%,/
Cc1cc(-c2n[nH]c(=S)n2N=Cc2cc(Br)ccc2F)n[nH]1,/,-2.9,/,/,/
Cc1cn(-c2cc(NC(=O)c3ccc(C)c(Nc4nccc(-c5cccnc5)n4)c3)cc(C(F)(F)F)c2)cn1,/,1.0,/,/,/
Cc1ccc(S(=O)(=O)Oc2ccc(/C=C3\C(=N)N4N=C(S(C)(=O)=O)SC4=NC3=O)cc2)cc1,-9.0%,-1.5,-56.8*,?,-6.6%
CCc1nn2c(=O)cc(-c3ccncc3)nc2s1,/,/,/,-1.1%,/
COc1ccc(S(=O)(=O)NCc2cccnc2)cc1NC(=O)c1ccccc1C,/,-5.2,-72.9*,?,-8.1%
O=C(/C(=N/N=C/c1ccc(O)c(O)c1O)c1ccccc1)c1ccccc1,0.2%,-6.1,-65.4*,-10.0%,-3.9%
C[C@H]1C2CC(OC(=O)Nc3ccc(C(F)(F)F)cc3)C(C2)[C@H]2CCCCN21 (stereo not given in full),/,-3.1,/,/,/
CCn1c(NN)nc2sc3c(c2c1=O)CCC3,-10.8%,-5.1,-58.7*,32.2%,-8.6%
Cn1c(O)c(/C=C2\C=Nc3ccccc32)sc1=Nc1ccc(C(=O)O)cc1,-3.3%,-2.8,-65.6*,?,-6.0%
O=C(Nc1ccc(N2CCCCC2)cc1)c1ccccn1,-15.8%,-65.3*,-23.6,-4.2%,?
CC1=CSC2=NC(=O)/C(=C/c3cccc(OC(=O)c4ccco4)c3)C(=N)N12,2.5%,39.6,-19.5,6.4%,7.5%
COC(=O)C[C@@H]1CC[C@H]2[C@@H](COc3ccc(NC(=O)Nc4ccccc4)cc3C(=O)N2C)O1,/,2.3,/,/,/
CCN1CCCCC(NC(=O)c2ccccc2OC)C1=O (stereo not given),/,-0.7,/,/,/
O=C1NC(=O)/C(=C/c2cccc(O)c2)N1,7.3%,-7.3,-64.2*,12.7%,i
COc1ccc(NC(=O)C(OC(=O)CNC(=O)c2ccccc2)c2ccccc2)cc1Cl (stereo not given),/,/,/,1.6%,/

# Compound activity deposited in PubChem by National Center for Advancing Translational Sciences (NCATS).
